The nature of assay [1]: antimalarial activity against Dd2 strain (AID 2302;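 active means growth inhibition above 50% at the single 2 µM test dose, taken to imply half-maximal potency below 2 µM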;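 further: 0% = DMSO untreated growth and 100% = chloroquine plus artemisinin killed control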). As to conditions: P. falciparum Dd2 in RBCs, LDH growth readout, 72 h; at 2 µM; stronger effect = higher value.
Assay [2] in a line: human hepatoma cell viability loss – ATP luminescence, cytotoxicity control for P. falciparum antimalarial project, primary screen (AID 2303;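 active means inhibition above 50%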;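 further: 0% = DMSO wells and 100% = digitonin-killed cells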). As to conditions: HepG2 viability, 24-48 h, at 10 µM, stronger effect = higher value.
Assay [3] deals with L-lactate dehydrogenase (Plasmodium falciparum (isolate CDC / Honduras)) (UniProt Q27743). Kind of assay: PfLDH activity inhibition – cell lysate, 3D7 strain, counter-screen for P. falciparum growth inhibition project (AID 2304).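 Further: 0% = vehicle and 100% = reference inhibitor.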 The following applies: P. falciparum 3D7 crude extract, LDH APAD/NBT absorbance; at 2 µM; stronger effect = higher value.
L-lactate dehydrogenase (Plasmodium falciparum (isolate CDC / Honduras)), sequence (Q27743 whole entry, looked up): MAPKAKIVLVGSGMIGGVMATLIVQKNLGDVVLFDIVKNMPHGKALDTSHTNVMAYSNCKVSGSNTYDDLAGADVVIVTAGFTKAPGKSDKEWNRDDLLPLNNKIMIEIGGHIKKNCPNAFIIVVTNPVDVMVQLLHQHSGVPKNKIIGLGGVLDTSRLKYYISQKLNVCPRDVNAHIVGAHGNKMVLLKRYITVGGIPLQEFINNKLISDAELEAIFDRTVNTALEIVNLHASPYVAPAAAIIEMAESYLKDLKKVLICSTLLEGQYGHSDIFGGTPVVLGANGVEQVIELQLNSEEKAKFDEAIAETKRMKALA
A short description of assay [4]: inhibition of 3D7 malaria parasite growth – strain 3D7 (AID 2306).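 Further: 0% = DMSO wells and 100% = chloroquine plus artemisinin control wells.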 The following applies: P. falciparum 3D7 erythrocytic growth, LDH absorbance, 72 h; at 2 µM; stronger effect = higher value.
The target of assay [5] is Calcium-dependent protein kinase 1 (Plasmodium falciparum (isolate 3D7)) (UniProt P62344). Kind of assay: PfCDPK1 kinase inhibitors, biochemical, TCAMS library (AID 1159585; cut-off not given, nearly all actives have IC50 up to about 0.98 µM;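 further: inhibitors leave more ATP so luminescence rises with inhibition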). As to conditions: recombinant PfCDPK1, Kinase-Glo ATP depletion luminescence.
Calcium-dependent protein kinase 1 (Plasmodium falciparum (isolate 3D7)), sequence (P62344 whole entry, looked up): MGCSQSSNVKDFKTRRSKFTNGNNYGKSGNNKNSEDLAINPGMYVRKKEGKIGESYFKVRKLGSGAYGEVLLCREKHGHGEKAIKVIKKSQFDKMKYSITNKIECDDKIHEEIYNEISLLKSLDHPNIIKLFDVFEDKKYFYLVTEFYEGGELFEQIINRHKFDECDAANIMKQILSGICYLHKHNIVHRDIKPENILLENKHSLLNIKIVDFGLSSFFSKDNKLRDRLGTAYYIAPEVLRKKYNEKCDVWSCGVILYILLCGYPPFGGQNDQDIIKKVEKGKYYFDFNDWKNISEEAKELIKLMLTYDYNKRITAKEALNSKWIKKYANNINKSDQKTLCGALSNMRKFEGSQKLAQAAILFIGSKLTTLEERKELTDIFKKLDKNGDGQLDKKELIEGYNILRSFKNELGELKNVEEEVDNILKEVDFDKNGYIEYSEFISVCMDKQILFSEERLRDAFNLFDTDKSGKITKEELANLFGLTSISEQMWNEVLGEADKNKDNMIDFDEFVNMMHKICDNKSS
The target in assay [6] is Plasmodium falciparum protein kinase 6 (PK6, PF3D7_1337100) (UniProt Q8IDW1). Kind of assay: PfPK6 kinase inhibitors, biochemical, TCAMS library (AID 1159586). As to conditions: recombinant PfPK6, Kinase-Glo ATP depletion luminescence.
Plasmodium falciparum protein kinase 6 (PK6, PF3D7_1337100), sequence (Q8IDW1 1-305): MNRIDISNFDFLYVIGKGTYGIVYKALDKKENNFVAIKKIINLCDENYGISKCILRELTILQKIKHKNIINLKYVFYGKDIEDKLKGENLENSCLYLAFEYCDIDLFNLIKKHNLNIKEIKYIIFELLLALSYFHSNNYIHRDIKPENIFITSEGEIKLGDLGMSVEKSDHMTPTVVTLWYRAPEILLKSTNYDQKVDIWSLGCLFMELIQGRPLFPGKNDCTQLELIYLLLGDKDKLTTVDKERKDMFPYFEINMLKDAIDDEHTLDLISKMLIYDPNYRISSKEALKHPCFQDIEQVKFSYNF
Assay [7] deals with Protein kinase 7 (PK7), Plasmodium falciparum 3D7 (PF3D7_0213400) (UniProt Q7YTF7). Put plainly: inhibition of Plasmodium PK7 catalytic activity – biochemical, TCAMS antimalarial set, Kinase-Glo luminescence (AID 1159587). The following applies: recombinant PfPK7, Kinase-Glo ATP depletion luminescence.
Protein kinase 7 (PK7), Plasmodium falciparum 3D7 (PF3D7_0213400), sequence (Q7YTF7 1-343): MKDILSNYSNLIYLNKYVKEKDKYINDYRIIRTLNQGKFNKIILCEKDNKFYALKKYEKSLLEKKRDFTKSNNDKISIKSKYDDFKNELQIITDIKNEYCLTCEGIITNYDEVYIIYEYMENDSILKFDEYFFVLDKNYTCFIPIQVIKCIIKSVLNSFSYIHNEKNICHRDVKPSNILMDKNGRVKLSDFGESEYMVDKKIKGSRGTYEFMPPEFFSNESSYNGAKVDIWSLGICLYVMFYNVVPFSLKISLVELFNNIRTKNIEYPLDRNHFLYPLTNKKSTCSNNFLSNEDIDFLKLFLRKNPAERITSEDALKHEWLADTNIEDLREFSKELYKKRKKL
Assay [8] addresses Calcium-dependent protein kinase 4 (Plasmodium falciparum (isolate 3D7)) (UniProt Q8IBS5). Put plainly: PfCDPK4 kinase inhibitors, biochemical, TCAMS library (AID 1159588; cut-off not given, nearly all actives have IC50 up to about 0.91 µM). As to conditions: recombinant PfCDPK4, Kinase-Glo ATP depletion luminescence.

A number with no mark means an inactive call. For some of these results: Potency and affinity values are given separately. Active and inactive are the calls of the source. Unless noted, how the calls were made is not given here.

Calcium-dependent protein kinase 4 (Plasmodium falciparum (isolate 3D7)), sequence (Q8IBS5 whole entry, looked up): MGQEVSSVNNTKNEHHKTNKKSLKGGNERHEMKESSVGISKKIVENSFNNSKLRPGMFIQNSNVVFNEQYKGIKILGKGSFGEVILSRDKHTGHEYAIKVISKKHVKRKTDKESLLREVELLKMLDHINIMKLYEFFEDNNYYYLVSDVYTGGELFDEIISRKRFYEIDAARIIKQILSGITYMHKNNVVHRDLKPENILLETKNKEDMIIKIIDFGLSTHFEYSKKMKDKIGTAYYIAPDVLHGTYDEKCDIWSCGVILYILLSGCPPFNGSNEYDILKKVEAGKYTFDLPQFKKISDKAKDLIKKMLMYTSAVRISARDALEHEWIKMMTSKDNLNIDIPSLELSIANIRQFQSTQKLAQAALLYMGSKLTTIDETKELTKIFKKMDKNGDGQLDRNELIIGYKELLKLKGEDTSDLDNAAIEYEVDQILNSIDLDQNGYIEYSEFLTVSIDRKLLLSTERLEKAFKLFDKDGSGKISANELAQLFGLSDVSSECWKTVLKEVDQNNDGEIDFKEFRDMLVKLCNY

Consider `CCn1cc(CN2C(=O)C(c3ccccc3)(c3ccccc3)N=C2N)cn1`, for which the growth inhibition in assay [1] is 60% (active); in assay [4], 95% (active). The inhibition in assay [2] is 7%; in assay [3], -2%. The result in assay [5], in assay [6], in assay [7] and in assay [8] was inactive.
For the compound `CC(C)CCN1CCCN(Cc2cccc(C(=O)Nc3ccc(C(C)(C)C)cc3)c2)CC1`, the figures for the growth inhibition in assay [1] and in assay [4] were 1% and 85% (active), respectively. The inhibition in assay [2] is 33%; in assay [3], -5%. Further, the outcome in assay [5], in assay [6], in assay [7] and in assay [8] was inactive.
`COc1cccc2cc(C(=O)N[C@@H](CC(C)C)C(=O)N[C@H](/C=N/N(C)C(=O)OC(C)(C)C)CC(=O)OC(C)(C)C)oc12`: the values for the growth inhibition in assay [1] and in assay [4] were 67% (active) and 87% (active), respectively. Moreover, the inhibition in assay [2] was 5%; in assay [3], -8%. Also, the outcome in assay [5], in assay [6], in assay [7] and in assay [8] was inactive.
Regarding `CCCCn1c(Sc2ccc(C#N)c([N+](=O)[O-])c2)nnc1-c1ccc(OC)cc1`, the growth inhibition was 61% (active) in assay [1] and 93% (active) in assay [4]. For the same compound, the inhibition was 12% in assay [2] and 0% in assay [3]. Besides, the outcome in assay [5], in assay [6], in assay [7] and in assay [8] was inactive.
As for `c1ccc(-c2cccnn2)cc1`, the growth inhibition in assay [1] was 6%; in assay [4], 98% (active). The figures for the inhibition in assay [2] and in assay [3] were -7% and 0%, respectively. Further, the outcome in assay [5], in assay [6], in assay [7] and in assay [8] was inactive.
On to `O=C(/C=C/c1ccc(Cl)c(Cl)c1)NCCCCCN1CCC(NC(=S)Nc2cccc(Cl)c2)CC1`, for which the growth inhibition was 43% in assay [1] and 99% (active) in assay [4]. Besides, the inhibition in assay [2] is 24%; in assay [3], 4%. The outcome in assay [5], in assay [6], in assay [7] and in assay [8] was inactive.
As for `Cc1cccc(NC(=O)c2ccc(C(=O)NC3CCN(CC4CCCCC4)CC3)cc2)c1`, the growth inhibition was 18% in assay [1] and 95% (active) in assay [4]. In addition, the figures for the inhibition in assay [2] and in assay [3] were 14% and -1%, respectively. For the same compound, the result in assay [5], in assay [6], in assay [7] and in assay [8] was inactive.
Consider `Oc1ccc2nc(N3CCNCC3)nc(NCCCc3ccccc3)c2c1`, for which the growth inhibition was 0% in assay [1] and 102% (active) in assay [4]. The inhibition in assay [2] is 14%; in assay [3], -4%. The outcome in assay [5], in assay [6], in assay [7] and in assay [8] was inactive.
With `O=C(Nc1ccccc1N1CCOCC1)c1ncoc1-c1ccccc1C(F)(F)F`, the growth inhibition in assay [1] is 60% (active); in assay [4], 89% (active). The inhibition in assay [2] is -2%; in assay [3], 7%. The result in assay [5], in assay [6], in assay [7] and in assay [8] was inactive.
For `CCn1c(Sc2ccc(C#N)c([N+](=O)[O-])c2)nnc1-c1ccc(Cl)cc1`, the growth inhibition in assay [1] is 93% (active); in assay [4], 97% (active). Also, the inhibition in assay [2] was 0%; in assay [3], 6%. In addition, the result in assay [5], in assay [6], in assay [7] and in assay [8] was inactive.
With `C[C@H](Cc1ccc(C(=O)OCCOC(=O)c2ccc(C[C@@H](C)NC[C@H](O)c3cccc(C(F)(F)F)c3)cc2)cc1)NC[C@H](O)c1cccc(C(F)(F)F)c1`, the figures for the growth inhibition in assay [1] and in assay [4] were 86% (active) and 98% (active), respectively. The figures for the inhibition in assay [2] and in assay [3] were 10% and -4%, respectively. The result in assay [5], in assay [6], in assay [7] and in assay [8] was inactive.
As to `C=C[C@]1(C)C[C@@H](OC(=O)NC(=O)C2CCN(C(=O)CSc3ccccc3)CC2)[C@]2(C)[C@H](C)CC[C@]3(CCC(=O)[C@H]32)[C@@H](C)[C@@H]1O`, the growth inhibition in assay [1] was 74% (active); in assay [4] it was 93% (active). Further, the values for the inhibition in assay [2] and in assay [3] were -3% and 1%, respectively. Also, the outcome in assay [5], in assay [6], in assay [7] and in assay [8] was inactive.
`Cc1[nH]cnc1-c1cccc(NC(=O)c2cc3ccccc3s2)c1`: the growth inhibition in assay [1] is 48%; in assay [4] it was 99% (active). The inhibition was 5% in assay [2] and -5% in assay [3]. Moreover, the outcome in assay [5], in assay [6], in assay [7] and in assay [8] was inactive.
As to `CCN(CC)CCN(Cc1ccc(-c2ccc(C(F)(F)F)cc2)cc1)C(=O)Cn1c(CCc2cc(F)c(F)c(F)c2)nc(=O)c2ccccc21`, the figures for the growth inhibition in assay [1] and in assay [4] were 70% (active) and 101% (active), respectively. In addition, the figures for the inhibition in assay [2] and in assay [3] were 31% and -4%, respectively. Besides, the result in assay [5], in assay [6], in assay [7] and in assay [8] was inactive.
`CCCc1cc(NC2CCN(C)CC2)nc(Nc2cccc(OC)c2)n1`: the growth inhibition in assay [1] is 28%; in assay [4], 100% (active). In addition, the figures for the inhibition in assay [2] and in assay [3] were 31% and -3%, respectively. Also, the outcome in assay [5], in assay [6], in assay [7] and in assay [8] was inactive.
With `CCCCCOc1ccc(C(O)C(CCC(CN2CCCCCC2)C(O)c2ccc(OCCCCC)cc2)CN2CCCCCC2)cc1` (stereo not given), the results for the growth inhibition in assay [1] and in assay [4] were 93% (active) and 99% (active), respectively. The inhibition was 99% (active) in assay [2] and 0% in assay [3]. The outcome in assay [5], in assay [6], in assay [7] and in assay [8] was inactive.
Turning to `CC(C)N1CCC(N(Cc2ccc(-c3ccc(C(F)(F)F)cc3)cc2)C(=O)Cn2c(CCc3cccc(F)c3F)cc(=O)c3c2CCC3)CC1`, the growth inhibition in assay [1] was 62% (active); in assay [4], 100% (active). The results for the inhibition in assay [2] and in assay [3] were 30% and -7%, respectively. The result in assay [5], in assay [6], in assay [7] and in assay [8] was inactive.
Turning to `COc1ccc2ncc(C#N)c(CCN3C[C@H](CNCc4ccccc4)[C@H](O)C3)c2n1`, the growth inhibition in assay [1] was 24%; in assay [4], 91% (active). Moreover, the results for the inhibition in assay [2] and in assay [3] were 3% and 4%, respectively. In addition, the result in assay [5], in assay [6], in assay [7] and in assay [8] was inactive.
As to `c1ccc(Nc2nc(-c3ccccn3)cs2)nc1`, the growth inhibition in assay [1] is 93% (active); in assay [4] it was 87% (active). In addition, the inhibition in assay [2] is 45%; in assay [3], 2%. For the same compound, the outcome in assay [5], in assay [6], in assay [7] and in assay [8] was inactive.
`CCCC(C)NC(=O)[C@H]1CNCCN1C(=O)CCCc1ccccc1` (stereo not given in full): the growth inhibition in assay [1] is 98% (active); in assay [4], 96% (active). Also, the inhibition in assay [2] was 47%; in assay [3], 4%. Besides, the outcome in assay [5], in assay [6], in assay [7] and in assay [8] was inactive.

The record behind these values is PubChem BioAssay.
